From PubChem
Shiga toxin inh: blocks Shiga toxin action in Vero cells | Vero cells, Shiga toxin protein synthesis inhibition reporter | inhibition, % at 38.7 µM | actives 9.2% (n = 290,000) | AID 2315; in the data active = inhibition mostly above about 28%, no sharp cut-off; inactive = mostly below about 43%; note: 0% is about no effect
Lassa entry inh: blocks Lassa virus binding to or entry into cells. Lassa virus pseudotype entry inhibition, cell reporter. Potency, µM (doses to about 37.9 µM), without a hit: top-dose activity change, negative = inhibition, usual class: inhibitors. actives 1.2% (n = 300,000). AID 540256; calls by dose curve; tested in HEK293 cells; note: potency is the fitted concentration of half-maximal effect; % is set by controls: 0 for no effect and ±100 for the full control effect; nearly all actives have a fitted effect of over 50% in size
HCV inhibitor: inhibitors of hepatitis C virus infection; Huh7.5.1 HCVcc-Cre infection, luciferase reporter, 44 h; Potency, µM (top dose mostly 41.8 µM), without a hit: at the highest dose activity change, negative = inhibition, usual class: inhibitors; actives 3.4% (n = 340,000); AID 651820; active = well fitted inhibition curve with a large enough effect; inconclusive = small, poorly fitted or top-dose-only effect, or another doubt; inactive = no such curve, though single readings can be large or run the other way; note: potency is the fitted concentration of half-maximal effect; % is set by controls: 0 for no effect and ±100 for the full control effect
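Compounds are dispensed onto cells plated 4 h earlier at 1,000 per well, with HCVcc-Cre virus (about 0.5 moi) added next. Following 44 h of culture, luminescent signal is measured for 15 sec after 15 min with substrate at room temperature.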
CHX counter: counter-screen hit for Shiga toxin inhibitors, cycloheximide. cell reporter, cycloheximide protein synthesis inhibition counterscreen. max response, %. actives 12% (n = 300,000); in the data active = max response mostly above about 13%, no sharp cut-off; inactive = mostly below about 14%; note: read at 38.3 µM for the half of the compounds with a filed dose; 0% is about no effect
FMDV antiviral: blocks foot and mouth disease virus; FMDV antiviral cell-based qHTS; Potency, µM (series often up to 57.9 µM), for the others: at the highest dose activity change, negative = inhibition, actives largely listed as inhibitors; actives 1.2% (n = 410,000); AID 1159524; calls by dose curve; tested in HEK293T cells; note: read-out not given here; potency is the fitted concentration of half-maximal effect; % is set by controls: 0 for no effect and ±100 for the full control effect; nearly all actives have a fitted effect of over 45% in size
MARV entry inh: inhibitors of Marburg virus binding or cell entry; Marburg virus pseudotyped entry inhibition, cell reporter; Potency, µM (titrated, usually from 37.8 µM), inactives show at the highest dose activity change, negative = inhibition, hits mostly inhibitors; actives 1.8% (n = 300,000); AID 540276; calls by dose curve; tested in HEK293 cells; note: potency is the fitted concentration of half-maximal effect; % is set by controls: 0 for no effect and ±100 for the full control effect
An asterisk follows results filed as active; ? = inconclusive; . = no result given; [ ] = dose if it differs, or a comment. Only some compounds are listed: those with a hit (about 13% of all), similar ones and a draw of the others.

SMILES	Shiga toxin inh	Lassa entry inh	HCV inhibitor	CHX counter	FMDV antiviral	MARV entry inh
COC(=O)CCCC(=O)N1CCCC(C(=O)c2ccc(-c3ccccc3)cc2)C1 (centres undefined)	3	.	-5%	1	7%	.
Nc1nc(COc2ccc(Cl)cc2)cs1	65*	-3%	-19%	33*	32%	-9%[46.1 µM]
CC(C)c1ccc2c(c1)C(c1cccs1)=NNC(c1ccncc1)=N2	76*	.	0%	22*	10%	.
Nc1nonc1N/N=C\c1ccccc1	5	-7%	22%	-5	70%	-4%
COc1ccc(NS(=O)(=O)c2cc(NC(=O)c3ccco3)ccc2N2CCCCC2)cc1	17	?	?	8	101%	14µM*
COc1ccc(NC(=S)NCc2cccs2)cc1	47*	29%	12%	19*	51%	19%[46.1 µM]
Clc1ccc2c(c1)C(C1=NCCN1)c1ccccc1CS2 (centres undefined)	-5	?	?	-5	-2%	1.3µM*
CCOC(=O)CNC(=O)c1cnn2cccnc12	51	1%	12%	42*	20%	14%[46.1 µM]
O=C(Nc1ccccc1N1CCN(C(=O)c2ccc(Cl)cc2)CC1)c1ccc(Br)cc1	-6	-22%	?	1	-3%	?
COC(=O)C1CCN(C(=O)Cc2ccc(OC)c(OC)c2)CC1	-2	0%	-18%	6	-23%	?
CCCc1nn2c(=O)cc(COC(=O)c3ccccc3NC(=O)COc3ccccc3)nc2s1	.	-3%[46.1 µM]	.	.	-23%	.
O=C(Nc1ccc(CN2CCCCC2)cc1)c1c(F)c(F)c(F)c(F)c1F	-4	20%[46.1 µM]	?	0	-13%	?
CC(=O)Oc1cc2c(C(=O)NCc3ccncc3)c(C)oc2c2ccccc12	13	.	11µM*	8.6*	-6%	.
COc1ccc(C(=O)OCC(=O)c2ccc(CNC(C)=O)s2)cc1	.	0%	39%	.	41%	?
CCC(=O)Nc1cc(C(=O)OCC(=O)c2ccc(Cl)cc2Cl)ccc1C	-16	6%	15%	1	5%	12%
N#C/C(=C/c1ccc(N2CCCCC2)o1)C(=O)Nc1ccc2ccccc2c1	88*	11%	10µM*	40*	-3%	?
Cc1cc(C)c(-n2nnnc2SCC(=O)c2cccs2)c(C)c1	39*	?	-10%	24*	-4%	-23%[46.1 µM]
CSC[C@@H]1NC(=S)N(c2ccc(C)cc2)C1=O	-5	8%	32%	-1	11µM*	-25%
Cc1cccc2sc(NNC(=O)c3cc(=O)c4ccccc4o3)nc12	31*	.	21%	13*	2%	.
COC(=O)c1ccc(N2CCCCC2)c(NS(=O)(=O)c2ccc(C)cc2)c1	-13	-3%	13µM*	-3	.	?
CCCCn1c(SCC(=O)c2ccccc2)nc2c(sc3ccccc32)c1=O	.	5%[46.1 µM]	.	.	-19%	.
O=C(N/N=C/c1ccoc1)c1ccccc1O	32	.	8%	29*	59%	.
COc1ccc2oc(=O)cc(CN3CCN(Cc4ccc(OC)c(OC)c4OC)CC3)c2c1	4	.	3.5µM*	-2	-5%	.
CCN1CCN(c2cc(C)c3cc(NC(=O)c4ccc(OC)c(OC)c4)ccc3n2)CC1	-17	-1%[46.1 µM]	11µM*	4	9%	?
Cc1ccc(CSc2nnc(-c3ccccn3)n2N)cc1	107*	.	6%	23*	17%	.
SMILES	Shiga toxin inh	Lassa entry inh	HCV inhibitor	CHX counter	FMDV antiviral	MARV entry inh
C=C1C2C[C@]3(C4CC5[C@@]6(C)CC[C@H](O)[C@@]5(C3CC2=O)C4[N+]([O-])(CC)C6)[C@@H]1O (some centres undefined)	.	.	.	.	-7%	.
Cn1cccc1C(=O)NCc1ccccn1	.	-4%	4%	.	23%	-16%
CSCCC(NC(=O)c1ccc([N+](=O)[O-])cc1Cl)C(=O)OCC(=O)NCCCc1ccccc1 (centres undefined)	-25	-2%	4%	1	-4%	13%
Cc1ccsc1-c1nc(CN(C)C(C2CC2)C2CC2)c(C)o1	-6	-8%[46.1 µM]	-15%	-3	-15%	8.9µM*
CCc1ccc(N2CC(C)Cn3c2nc2c3c(=O)n(CCN3CCOCC3)c(=O)n2C)cc1 (centres undefined)	9	-1%	4%	-2	-29%	?
N/C(=N\OCC(=O)Nc1ccccc1)c1nonc1N	3	4%	-4%	12	17%	9%
CCOC(=O)c1c(NC(=O)c2c(C)noc2C)sc2c1CCCCC2	-6	-1%	-7%	-4	-12%	6%
CCOCC(=O)Nc1ccc(Br)c(C)c1	76*	24%	-12%	32*	29%	?
CC(=O)Nc1ccc(S(=O)(=O)Oc2ccccc2N2CCCCC2)cc1	10	?	?	1	-3%	?
C[C@@H]1CN([C@H](C)CO)C(=O)CCCn2nncc2CO[C@H]1CN(C)S(=O)(=O)c1ccccc1	.	.	.	.	-17%	.
Cc1nc(C)c(C(=O)Nc2ccccc2-c2ccccc2)o1	-21	5%	-11%	-2	-24%	?
COc1ccccc1NC(=S)NNC(=O)c1nn(C)cc1Cl	45	2%	5%	14	10%	6%[46.1 µM]
COc1cccc(CNCCCSc2nnnn2C)c1OC	.	12%[46.1 µM]	.	.	-5%	9%[46.1 µM]
CC(=O)N1c2ccc(S(=O)(=O)Nc3ccc(Cl)cc3C)cc2CC1C (centres undefined)	.	-18%[46.1 µM]	.	.	-27%	.
N#Cc1nc(COc2ccccc2F)oc1NCCc1ccccc1	57*	1%	?	27*	9%	-15%
Cc1nnc(N/N=C/c2c[nH]c3ccccc23)[nH]c1=O	-1	.	-9%	1	-15%	.
CCOC(=O)C1=C(Cc2ccc(OC)cc2)C(=O)c2ccccc2C1=O	23	?	?	27*	?	?
COc1ccc(-c2nnn(CC(=O)N(C3CCCCC3)C(C)C(=O)NC3CCCC3)n2)cc1OC (centres undefined)	-16	0%	-25%	12	6%	1%
O=C(NCC1OCCCN1S(=O)(=O)c1cc(F)ccc1F)C(=O)NC1CCCCCC1 (centres undefined)	6	.	8%	15*	14%	.
COc1ccc(OC)c(S(=O)(=O)N2CCC(C(=O)NC(C)c3ccccc3)CC2)c1 (centres undefined)	-8	-3%	-3%	1	1%	5%
CCOc1ccc(OC(=O)c2c(-c3ccccc3Cl)noc2C)cc1	.	-12%[46.1 µM]	.	.	40µM*	.
